PubChem BioAssay AID1159580 (chemical genetic matrix, 2015)
In all, about 5,500 compounds went through this assay and about 2,000 (36%) were called active. Inconclusive results (about 18%) are left out. Rule as the data show it: active = normalized growth mostly below about 0.91 (no sharp cut-off); inconclusive = no clear call, values can overlap the other calls; inactive = mostly above about 0.92. The list shows a part of the results.

Test: chemical genetic growth profiling, strain panel (AID 1159580);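 also: tested at 20 µM; growth read once vehicle control cultures reached saturation at 30 °C; 1 = growth at the plate median or of vehicle wells; lower values mean less growth of the strain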
Details: growth OD

Measured: normalized growth

Clc1ccc(COC(Cn2ccnc2)c2ccc(Cl)cc2Cl)cc1 (stereo unspecified)
active: S. cerevisiae deletion strains, locus YJR066W, strain TOR1, stronger effect = lower value 0.00125 | S. cerevisiae deletion strains, locus YJR075W, strain HOC1, stronger effect = lower value 0.0611 | S. cerevisiae deletion strains, locus YKL009W, strain mrt4, stronger effect = lower value 0.0921 | S. cerevisiae deletion strains, locus YKL068W, stronger effect = lower value 0.0732 | S. cerevisiae deletion strains, locus YKL085W, strain MDH1 (second series), stronger effect = lower value 0.0674 | S. cerevisiae deletion strains, locus YKL085W, strain MDH1, stronger effect = lower value 0.0674 | S. cerevisiae deletion strains, locus YKL160W, strain elf1, stronger effect = lower value 0.0682 | S. cerevisiae deletion strains, locus YKL190W, strain CNB1, stronger effect = lower value 0.0459 | S. cerevisiae deletion strains, locus YKR001C, strain vps1, stronger effect = lower value 0.0628 | S. cerevisiae deletion strains, locus YKR026C, strain gcn3, stronger effect = lower value 0.0617 | S. cerevisiae deletion strains, locus YKR091W, strain srl3, stronger effect = lower value 0.0578 | S. cerevisiae deletion strains, locus YLL001W, strain dnm1, stronger effect = lower value 0.0616 | S. cerevisiae deletion strains, locus YLL026W, stronger effect = lower value 0.0557 | S. cerevisiae deletion strains, locus YLL041C, strain sdh2, stronger effect = lower value 0.0556 | S. cerevisiae deletion strains, locus YLR027C, strain aat2, stronger effect = lower value 0.0535 | S. cerevisiae deletion strains, locus YLR039C, strain RIC1, stronger effect = lower value 0.0808 | S. cerevisiae deletion strains, locus YLR058C, strain SHM2, stronger effect = lower value 0.0475 | S. cerevisiae deletion strains, locus YLR102C, strain apc9, stronger effect = lower value 0.0627 | S. cerevisiae deletion strains, locus YLR113W, strain HOG1, stronger effect = lower value 0.128 | S. cerevisiae deletion strains, locus YLR221C, strain rsa3, stronger effect = lower value 0.0566 | S. cerevisiae deletion strains, locus YLR258W, strain gsy2, stronger effect = lower value 0.0569 | S. cerevisiae deletion strains, locus YLR262C, strain YPT6 (second series), stronger effect = lower value 0.0789 | S. cerevisiae deletion strains, locus YLR262C, strain YPT6, stronger effect = lower value 0.112 | S. cerevisiae deletion strains, locus YLR268W, strain sec22, stronger effect = lower value 0.0635 | S. cerevisiae deletion strains, locus YLR320W, strain mms22, stronger effect = lower value 0.139 | S. cerevisiae deletion strains, locus YLR330W, strain CHS5, stronger effect = lower value 0.0517 | S. cerevisiae deletion strains, locus YLR342W, strain FKS1 (second series), stronger effect = lower value 0.0624 | S. cerevisiae deletion strains, locus YLR342W, strain FKS1, stronger effect = lower value 0.0696 | S. cerevisiae deletion strains, locus YLR357W, strain rsc2, stronger effect = lower value 0.121 | S. cerevisiae deletion strains, locus YLR370C, strain arc18, stronger effect = lower value 0.0609 | S. cerevisiae deletion strains, locus YLR371W, strain rom2, stronger effect = lower value 0.0612 | S. cerevisiae deletion strains, locus YLR384C, strain iki3, stronger effect = lower value 0.0595 | S. cerevisiae deletion strains, locus YLR418C, strain cdc73, stronger effect = lower value 0.089 | S. cerevisiae deletion strains, locus YML016C, strain PPZ1, stronger effect = lower value 0.046 | S. cerevisiae deletion strains, locus YML032C, strain rad52, stronger effect = lower value 0.0629 | S. cerevisiae deletion strains, locus YML120C, strain ndi1, stronger effect = lower value 0.0559 | S. cerevisiae deletion strains, locus YML124C, strain tub3, stronger effect = lower value 0.06 | S. cerevisiae deletion strains, locus YMR058W, strain fet3, stronger effect = lower value 0.0614 | S. cerevisiae deletion strains, locus YMR078C, strain ctf18, stronger effect = lower value 0.0711 | S. cerevisiae deletion strains, locus YMR125W, strain sto1, stronger effect = lower value 0.0771 | S. cerevisiae deletion strains, locus YMR129W, stronger effect = lower value 0.0559 | S. cerevisiae deletion strains, locus YMR205C, strain PFK2, stronger effect = lower value 0.0917 | S. cerevisiae deletion strains, locus YMR223W, strain ubp8, stronger effect = lower value 0.0593 | S. cerevisiae deletion strains, locus YMR231W, strain pep5, stronger effect = lower value 0.125 | S. cerevisiae deletion strains, locus YMR263W, strain SAP30, stronger effect = lower value 0.055 | S. cerevisiae deletion strains, locus YMR307W, strain GAS1, stronger effect = lower value 0.123 | S. cerevisiae deletion strains, locus YNL067W, strain RPL9B, stronger effect = lower value 0.0483 | S. cerevisiae deletion strains, locus YNL071W, strain lat1, stronger effect = lower value 0.0586 | S. cerevisiae deletion strains, locus YNL128W, strain TEP1, stronger effect = lower value 0.0622 | S. cerevisiae deletion strains, locus YNL153C, strain GIM3, stronger effect = lower value 0.0497 | S. cerevisiae deletion strains, locus YNL183C, strain NPR1, stronger effect = lower value -0.00516 | S. cerevisiae deletion strains, locus YNL209W, strain ssb2, stronger effect = lower value 0.0633 | S. cerevisiae deletion strains, locus YNL233W, strain BNI4, stronger effect = lower value 0.0542 | S. cerevisiae deletion strains, locus YNL248C, strain rpa49, stronger effect = lower value 0.0786 | S. cerevisiae deletion strains, locus YNL250W, strain rad50, stronger effect = lower value 0.0799 | S. cerevisiae deletion strains, locus YNL271C, strain bni1, stronger effect = lower value 0.0793 | S. cerevisiae deletion strains, locus YNL298W, strain CLA4, stronger effect = lower value 0.0698 | S. cerevisiae deletion strains, locus YNL307C, strain MCK1, stronger effect = lower value 0.0676 | S. cerevisiae deletion strains, locus YNL322C, strain KRE1 (second series), stronger effect = lower value 0.067 | S. cerevisiae deletion strains, locus YNR049C, strain mso1, stronger effect = lower value 0.0571 | S. cerevisiae deletion strains, locus YNR052C, strain pop2, stronger effect = lower value 0.0609 | S. cerevisiae deletion strains, locus YOL006C, strain TOP1, stronger effect = lower value 0.104 | S. cerevisiae deletion strains, locus YOL012C, strain htz1 0.142 | S. cerevisiae deletion strains, locus YOL147C, strain pex11, stronger effect = lower value 0.0571 | S. cerevisiae deletion strains, locus YOR001W, strain rrp6, stronger effect = lower value 0.0678 | S. cerevisiae deletion strains, locus YOR061W, strain CKA2, stronger effect = lower value 0.0453 | S. cerevisiae deletion strains, locus YOR069W, strain VPS5, stronger effect = lower value 0.0468 | S. cerevisiae deletion strains, locus YOR070C, strain gyp1, stronger effect = lower value 0.0583 | S. cerevisiae deletion strains, locus YOR080W, strain dia2, stronger effect = lower value 0.0655 | S. cerevisiae deletion strains, locus YOR083W, strain WHI5, stronger effect = lower value 0.0646 | S. cerevisiae deletion strains, locus YOR106W, strain vam3, stronger effect = lower value 0.0717 | S. cerevisiae deletion strains, locus YOR136W, strain idh2, stronger effect = lower value 0.0693 | S. cerevisiae deletion strains, locus YOR144C, strain elg1, stronger effect = lower value 0.0562 | S. cerevisiae deletion strains, locus YOR184W, strain ser1, stronger effect = lower value 0.0649 | S. cerevisiae deletion strains, locus YOR231W, strain MKK1, stronger effect = lower value 0.119 | S. cerevisiae deletion strains, locus YOR265W, strain rbl2, stronger effect = lower value 0.0574 | S. cerevisiae deletion strains, locus YOR270C, strain vph1, stronger effect = lower value 0.104 | S. cerevisiae deletion strains, locus YOR290C, strain snf2, stronger effect = lower value 0.0649 | S. cerevisiae deletion strains, locus YOR316C, strain cot1, stronger effect = lower value 0.0595 | S. cerevisiae deletion strains, locus YPL051W, strain arl3, stronger effect = lower value 0.0626 | S. cerevisiae deletion strains, locus YPL078C, strain atp4, stronger effect = lower value 0.0787 | S. cerevisiae deletion strains, locus YPL106C, strain sse1, stronger effect = lower value 0.0958 | S. cerevisiae deletion strains, locus YPL240C, strain hsp82, stronger effect = lower value 0.0557 | S. cerevisiae deletion strains, locus YPL241C, strain CIN2, stronger effect = lower value 0.0472 | S. cerevisiae deletion strains, locus YPL256C, strain CLN2, stronger effect = lower value 0.127 | S. cerevisiae deletion strains, locus YPR119W, strain clb2, stronger effect = lower value 0.062 | S. cerevisiae deletion strains, locus YPR141C, strain kar3, stronger effect = lower value 0.0789 | S. cerevisiae deletion strains, locus YPR163C, strain tif3, stronger effect = lower value 0.0707 | S. cerevisiae deletion strains, locus YPR167C, strain met16, stronger effect = lower value 0.0615 | S. cerevisiae deletion strains, strain wtn01, stronger effect = lower value 0.0584 | S. cerevisiae strains, strain wild type, stronger effect = lower value 0.0556
